In PubChem BioAssay AID2314 (National Center for Advancing Translational Sciences (NCATS), 2010):
The whole screen tested about 300,000 compounds, of which about 37,000 (12%) were called active. The list comes from a sample in which actives are over-represented; it also holds similar structures and randomly drawn compounds. Unmarked numbers belong to inactive results. No stated cut-off is given here; in the data, active means max response mostly above about 13% (no sharp cut-off); inactive means mostly below about 14%.

experiment: Cycloheximide Counterscreen for Small Molecule Inhibitors of Shiga Toxin; details: cell reporter, cycloheximide protein synthesis inhibition counterscreen; stronger effect = higher value; further: read at 38.3 µM for the half of the compounds with a filed dose; 0% is about no effect

Row | Compound | max response
1 | CCOC(=O)c1ccccc1NS(=O)(=O)c1c(C)nc2sccn2c1=O | -3.59%
2 | CCc1ccccc1NC(=O)c1ccc2c(c1)CCN2S(C)(=O)=O | -1.1%
3 | O=S(=O)(c1ccc(F)cc1)n1ccc(-c2cnc(-c3ccccc3)s2)n1 | 1.13%
4 | COCCNC(=O)CN(Cc1ccco1)C(=O)CCC(=O)Nc1nccs1 | -7.71%
5 | COc1ccc(NC(=O)C2CCC(CNS(=O)(=O)c3csc(C(N)=O)c3)CC2)cc1OC (stereo unspecified) | -7.21%
6 | CCn1cc(/C=C(\NC(=O)c2cc(OC)c(OC)c(OC)c2)C(=O)N2CCN(C)CC2)c2ccccc21 | -3.51%
7 | COc1ccc2nc(Nc3nc4cc5c(cc4s3)OCCO5)sc2c1 | 33.1% (active)
8 | O=c1oc2cc(O)ccc2cc1-c1ccc(F)cc1 | 43.3% (active)
9 | COc1ccc(O)c(/C=N/N=C/c2cccc([N+](=O)[O-])c2)c1 | -1.21%
10 | Cc1ccnc(N2C(=O)c3ccccc3C2Nc2ccc3c(c2)OCCO3)c1 (stereo unspecified) | 42.1% (active)
11 | C=CCc1cc(C)ccc1OCCCn1ccnc1 | -0.408%
12 | Cn1nc(-c2ccccc2)c(-c2nc(-c3ccc(Cl)cc3)no2)c1Cl | 7.15%
13 | CC(C)(C)c1cc(P(=O)(c2ccccc2)c2ccccc2)ccc1O | 0.647%
14 | Cc1c(NC(=O)c2cccnc2)c(=O)n(-c2ccccc2)n1C | -2.61%
15 | O=C(NC1CCN(S(=O)(=O)c2ccc(F)cc2)CC1)c1ccccc1 | -0.862%
16 | O=C(NCCCN1CCOCC1)c1cnn2c(-c3ccccc3)cc(-c3ccccc3)nc12 | -2.91%
17 | COc1cccc(C(=O)Nc2ccc(N3CCCC3)cc2)c1 | 30.8% (active)
18 | CCOC(=O)N1CCN(S(=O)(=O)c2ccc(-n3cnnn3)cc2)CC1 | -0.729%
19 | O=C(NNC(=S)NC(=O)c1cn(-c2ccccc2)nc1-c1ccccc1)c1ccncc1 | 2.78%
20 | CC(NS(=O)(=O)c1ccc(Cl)cc1)C(=O)Nc1ccc2c(c1)OCCO2 (stereo unspecified) | -1.8%
21 | COc1ccc(CC(=O)N/N=C/c2cc([N+](=O)[O-])cc(Br)c2O)cc1 | -2.73%

Row | Compound | max response
22 | COC(=O)c1cccc(C(=O)N2CCC(CCC(=O)NCc3ccc(F)cc3)CC2)c1 | -0.695%
23 | COc1cc(C(=O)NCc2nnc(SCC(=O)c3ccc(Cl)cc3)o2)cc(OC)c1OC | 2.18%
24 | S=C(NCc1ccco1)NCc1ccccc1Cl | -2.41%
25 | CCOc1ccc(C(C)=O)cc1CSc1nnc(-c2ccncc2)n1CCOC | -6.17%
26 | Cc1nn(C)c(Cl)c1CN1CCC(n2nccc2NC(=O)C2CCCC2)CC1 | -0.568%
27 | Cc1ccc(NC(=O)CCC(=O)N/N=C/c2ccco2)c(C)c1 | -1.51%
28 | COC(=O)c1sccc1N/N=C(\C)c1ccc(F)c(Cl)c1 | 7.97%
29 | COc1ccccc1N1CCN(C(=O)CCS(=O)(=O)c2ccc3c(c2)NC(=O)C(C)S3)CC1 (stereo unspecified) | 18.6%
30 | Fc1ccc(-c2ccc(CNCc3ccccn3)o2)cc1Cl | 11.4%
31 | O=C(NCCCN1CCCCC1)C1CCCN(c2ncnc3c2nc2n3CCCCC2)C1 (stereo unspecified) | -1.32%
32 | CCn1c(=O)c(=O)[nH]c2c(=O)oc3ccc(S(=O)(=O)Nc4ccc(OC)cc4)cc3c21 | -4.34%
33 | COc1ccc(NC(=O)CN2C(=O)CSc3ccc(S(=O)(=O)N4CCC(C)CC4)cc32)cc1 | 9.42%
34 | COc1ccc(/C=C2\CCc3ccccc3C2=O)c(OC)c1OC | 35.6% (active)
35 | Cc1cc(C(=O)CSc2nc(N)cc(=O)[nH]2)c(C)n1Cc1ccco1 | -1.02%
36 | COc1ccc(Nc2ncnc3ccc(OC)cc23)cc1 | 4.47%
37 | NC1=NN(c2cccc(C(=O)O)c2)C(=O)C1 | 131% (active)
38 | CCOC(=O)c1c(C)n(C)c2ccc(OC)c(NS(=O)(=O)CC)c12 | 3.73%
39 | COc1ccc(NS(=O)(=O)c2ccc3oc(SCC(N)=O)nc3c2)cc1 | -2.16%
40 | NC(=O)c1cc(S(=O)(=O)NCCCc2ccco2)cs1 | -2.26%
41 | CCc1c(C)nc2c(OC)cccc2c1Cl | 10.5% (active)
42 | Cc1cc(C)c2c(-c3ccc(F)cc3)c(C#N)c(=O)n(C)c2n1 | -4.22%

Row | Compound | max response
43 | COc1ccc(C)cc1NC(=O)C(Sc1ccccc1)c1ccccc1 (stereo unspecified) | -3.77%
44 | COc1ccc(S(=O)(=O)N2CCN(C(=O)N(C)C)C2C)cc1 (stereo unspecified) | -6.24%
45 | COc1ccc(COC(=O)N/N=C(\C)CC(=O)Nc2ccc(Cl)cc2)cc1 | 12.4%
46 | CCC(=O)Nc1cccc(C2=NOC3(C2)C[C@@H](C(N)=O)N(C(=O)c2cc([N+](=O)[O-])cc([N+](=O)[O-])c2C)C3)c1 (stereo partly specified) | 3.34%
47 | NC(=O)COC(=O)c1ccc2c(c1)C(=O)N(Cc1ccco1)C2=O | -3.87%
48 | CC1CCCCC1NC(=O)c1cn(C)c2ccc(S(=O)(=O)N3CCOCC3)cc2c1=O (stereo unspecified) | 1.03%
49 | CCOC(=O)N1CCN(C(=O)c2ccc3c(c2)N(Cc2ccc(C)cc2)CCS3)CC1 | -0.464%
50 | CSc1ccc(C(=O)C2CCCN(C(=O)c3ccc(C)nc3)C2)cc1 (stereo unspecified) | -0.923%
51 | O=CN1CCN(C(=O)c2ccc3c(c2)OCO3)CC1 | 16.1%
52 | Cc1ccc(NC(=O)C(C)c2cccc(C(=O)c3ccccc3)c2)cc1 (stereo unspecified) | 26.6% (active)
53 | CSc1ncccc1C(=O)OCc1ccc(Br)cc1 | 36.2% (active)
54 | COc1cccc(CNC(=O)CN(C)S(=O)(=O)c2ccc3c(c2)c(=O)n(C)c(=O)n3C)c1 | -2.54%
55 | CC(C)c1ccc(S(=O)(=O)N2CCN(C(=O)c3ccc(N4CCCC4)c([N+](=O)[O-])c3)CC2)cc1 | 21.7%
56 | O=C(Nc1cccc(F)c1)NC1CCCCCCC1 | 52.8% (active)
57 | C=CCn1c(SCC(=O)NCC2CCCO2)nc2sc(C)c(C)c2c1=O (stereo unspecified) | -2.05%
58 | COC(=O)c1cc(CNC(=O)CC(C)c2ccccc2)ccc1OC (stereo unspecified) | 0.629%
59 | CN(C)[C@@H]1C(=O)C(C(N)=O)=C(O)[C@@]2(O)C(=O)C3=C(O)c4c(O)ccc(Cl)c4[C@@H](O)[C@H]3C[C@@H]12 | 3.73%
60 | COc1cc(NC(=O)CCNC(=O)Cn2ccc3ccccc3c2=O)cc(OC)c1OC | -5.95%
61 | Cc1ccc2c(c1)N(CC(=O)NCC1CCCO1)C(=O)CO2 (stereo unspecified) | -1.04%
